Shiga toxin inh: A qHTS for Small Molecule Inhibitors of Shiga Toxin | AID 2315, 2010 | inhibition, % at 38.7 µM | Vero cells, Shiga toxin protein synthesis inhibition reporter | 290,000 tested, 9.2% active; in the data active = inhibition mostly above about 28%, no sharp cut-off; inactive = mostly below about 43%; note: 0% is about no effect
LmPK inh: qHTS Assay for Inhibitors of Leishmania Mexicana Pyruvate Kinase (LmPK); Q27686; purified LmPK, Kinase-Glo ATP luminescence, 1 h; Potency, µM (top dose mostly 57.5 µM), for the others: at the top dose activity change, negative = inhibition, usual class: inhibitors; 290,000 tested, 0.37% active; AID 1721, 2009; note: potency is the fitted concentration of half-maximal effect; % is set by controls: 0 for no effect and ±100 for the full control effect
Target sequence (Q27686 whole entry, looked up): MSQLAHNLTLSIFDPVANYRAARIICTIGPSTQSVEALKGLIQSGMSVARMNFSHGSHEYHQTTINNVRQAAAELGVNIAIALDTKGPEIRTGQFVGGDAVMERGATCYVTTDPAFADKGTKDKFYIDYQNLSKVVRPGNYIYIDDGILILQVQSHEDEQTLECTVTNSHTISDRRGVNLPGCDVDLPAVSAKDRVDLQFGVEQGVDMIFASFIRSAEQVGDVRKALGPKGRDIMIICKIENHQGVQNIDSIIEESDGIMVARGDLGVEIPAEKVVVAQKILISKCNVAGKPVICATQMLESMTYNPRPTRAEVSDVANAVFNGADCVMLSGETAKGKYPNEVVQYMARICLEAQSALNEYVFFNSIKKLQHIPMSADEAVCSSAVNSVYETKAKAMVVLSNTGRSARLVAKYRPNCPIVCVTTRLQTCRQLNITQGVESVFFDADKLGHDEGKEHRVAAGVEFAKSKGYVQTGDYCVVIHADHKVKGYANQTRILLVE
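In 50 mM imidazole pH 7.2 with 7 mM MgCl2, LmPK (0.1 nM) turned over PEP (0.5 mM) and ADP (0.1 mM) for 1 h at room temperature. Luciferase read-out of ATP.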
RE007 growth inh: qHTS Assay for Inhibitors of the HIV-1 protein Vpr; 360,000 tested, 0.21% active; Potency, µM (titrated, usually from 92.2 µM), for inactives: at the highest dose activity change, negative = less growth, usual class: inhibitors; S. pombe RE007 Vpr strain, BacTiter-Glo ATP luminescence, 24 h; active = well fitted falling curve with a large enough effect; inconclusive = small, poorly fitted or top-dose-only effect; inactive = no such curve, though single readings can be large or run the other way; note: potency is the fitted concentration of half-maximal effect; % is set by controls: 0 for no effect and ±100 for the full control effect; nearly all actives have a fitted effect of over 50% in size
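Fission yeast strain RE007, carrying one chromosomally integrated HIV-1 vpr copy, was seeded at OD 0.01 in PMG+AL medium with 23 nL pinned compound. After 24 h at 30 °C and 99% humidity, viability was read by BacTiter-Glo luminescence.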
FBPA Giardia inh: qHTS Assay for Inhibitors of Fructose-1,6-bisphosphate Aldolase from Giardia Lamblia. 290,000 tested, 0.71% active. Potency, µM (doses to about 59.6 µM), without a hit: top-dose activity, negative = inhibition, most hits filed as inhibitors. purified Giardia FBPA. AID 2451, 2010; note: potency is the fitted concentration of half-maximal effect; % is set by controls: 0 for no effect and ±100 for the full control effect; nearly all actives have a fitted effect of over 55% in size
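40 nM FBPA preincubated 10 min at RT with compound (up to 57.5 uM final), then substrate plus GAPDH/TPI/NAD/arsenate coupling and diaphorase/resazurin added. Fluorescence read after 20 min at RT, 525/598 nm.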
Cycloheximide cs: Cycloheximide Counterscreen for Small Molecule Inhibitors of Shiga Toxin. cell reporter, cycloheximide protein synthesis inhibition counterscreen. max response, %. 300,000 tested, 12% active; in the data active = max response mostly above about 13%, no sharp cut-off; inactive = mostly below about 14%; note: read at 38.3 µM for the half of the compounds with a filed dose; 0% is about no effect
TbPYK inhibitor: qHTS of Trypanosoma Brucei Inhibitors | AID 624173, 2012 | Potency, µM (titrated, usually from 76.8 µM), for inactives: at the top dose activity, negative = inhibition, most hits filed as inhibitors | TbPYK enzyme, Kinase-Glo Plus ATP luminescence, 45 min | 410,000 tested, 0.12% active; note: potency is the fitted concentration of half-maximal effect; % is set by controls: 0 for no effect and ±100 for the full control effect; nearly all actives have a fitted effect of over 50% in size
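Screened from lowest to highest concentration, compounds were pinned into TbPYK/substrate mixtures, and ADP (130 uM final) was added. Plates sat at room temperature for 45 min prior to Kinase-Glo Plus detection by luminescence.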
Active calls of the source: *; [ ] = dose if it differs, or a comment. Many of the other results were omitted from the sample, so hits are more common in it than they were. Unless noted, calls come from the whole dose curve; as a rule, active = well fitted curve in the direction sought with a large enough effect; inconclusive = small, poorly fitted or top-dose-only effect, or another doubt; inactive = no such curve, though single readings can be large; an effect the other way counts as inactive or inconclusive.

For COc1ccc(C(=O)/C=C/Nc2ccc(S(=O)(=O)Nc3nc(C)cc(C)n3)cc2)cc1OC the results were Shiga toxin inh -4.0, LmPK inh 1.8%, RE007 growth inh -29.2%, FBPA Giardia inh -0.9%, Cycloheximide cs 15.8* and TbPYK inhibitor -21.4%.
CSc1ccc(NC(=O)NN(c2ccccc2)C2CCS(=O)(=O)C2)cc1 (configuration not stated) was read as RE007 growth inh 9.3% and TbPYK inhibitor 7.1%.
`O=C(OCc1csc(-c2ccccc2)n1)c1ccccc1O` gave Shiga toxin inh 109.7*, LmPK inh inconclusive, RE007 growth inh -2.8%, FBPA Giardia inh 0.1%, Cycloheximide cs 61.3* and TbPYK inhibitor 2.6%.
Screening COc1ccc2oc(-c3ccccc3)c(C(=O)O)c2c1 returned Shiga toxin inh 7.7, LmPK inh -5.1%, RE007 growth inh -13.3%, FBPA Giardia inh 11.3%, Cycloheximide cs -6.0 and TbPYK inhibitor -16.5%.
O=C(COc1ccccc1Br)NCc1ccco1 was read as Shiga toxin inh 45.5, LmPK inh -0.7%, RE007 growth inh 10.9%, FBPA Giardia inh 0.0%, Cycloheximide cs 19.5* and TbPYK inhibitor -2.6%.
CCOC(=O)N/N=C/c1c(F)cccc1F was read as Shiga toxin inh 35.5*, LmPK inh -10.2%, FBPA Giardia inh 0.5%, Cycloheximide cs 25.4* and TbPYK inhibitor 3.8%.
For COc1ccc(CNc2ccc3c(c2)ncn3C)cc1OC the results were Shiga toxin inh -6.0, LmPK inh -5.0%, RE007 growth inh 0.0%, FBPA Giardia inh -11.5%, Cycloheximide cs -1.3 and TbPYK inhibitor -5.1%.
Screening CCC(C(=O)NC(C)(C)C)n1c(-c2ccc3c(c2)OCO3)nc2ccccc21 (configuration not stated) returned RE007 growth inh -7.4%.
Cc1cc(C)c2c(=O)[nH]c(SCC(=O)c3ccc(F)c(C)c3)nc2n1 was read as Shiga toxin inh -1.6, LmPK inh 4.7%, RE007 growth inh 16.9%, FBPA Giardia inh 1.5%, Cycloheximide cs 12.1 and TbPYK inhibitor -1.5%.
Screening CC(C)C[C@H](NC(=O)[C@@H]1Cc2ccccc2CN1)C(=O)Nc1ccc(C(C)C)cc1 returned Shiga toxin inh 21.8, LmPK inh 4.2%, RE007 growth inh -2.3%, Cycloheximide cs 22.6* and TbPYK inhibitor -3.9%.
CCOC(=O)Nc1cc(C(=O)OC)cc(C(=O)OC)c1 was read as Shiga toxin inh -6.4, LmPK inh 5.2%, RE007 growth inh 0.7%, FBPA Giardia inh -3.9%, Cycloheximide cs -4.1 and TbPYK inhibitor -7.3%.
`O=C(NCC1CCCO1)c1ccc2c3n(nc2c1)-c1ccccc1CO3` (configuration not stated) gave Shiga toxin inh 54.2*, LmPK inh -29.1%, RE007 growth inh -2.0%, FBPA Giardia inh -0.5%, Cycloheximide cs 51.5* and TbPYK inhibitor 2.4%.
Screening CCOC(=O)c1sc2nc3c(cc2c1N)COC(C(C)C)C3 (configuration not stated) returned Shiga toxin inh 157.5*, LmPK inh 2.9%, RE007 growth inh 4.9%, FBPA Giardia inh 4.0%, Cycloheximide cs 56.9* and TbPYK inhibitor -1.3%.
Cc1nn(C)c(C(=O)N/N=C/c2ccccn2)c1[N+](=O)[O-] was read as Shiga toxin inh -32.6, LmPK inh -13.6%, RE007 growth inh 12.6%, Cycloheximide cs 1.1 and TbPYK inhibitor 0.3%.
CC(=O)c1cc2c(=O)c3ccccc3oc2nc1C was read as RE007 growth inh 12.4% and TbPYK inhibitor -2.6%.
`Cc1ccc(NC(=O)CN2CCOCC2)cc1` gave Shiga toxin inh 18.1, LmPK inh -10.0%, RE007 growth inh 1.7%, FBPA Giardia inh 8.5%, Cycloheximide cs 9.4 and TbPYK inhibitor -0.3%.
CCCC(=O)Nc1ccc(NC(=O)c2ccccc2Cl)nc1 was read as Shiga toxin inh 56.8, LmPK inh -1.6%, RE007 growth inh 12.5%, FBPA Giardia inh -6.9%, Cycloheximide cs 40.4* and TbPYK inhibitor 1.4%.
For O=C(COC(=O)c1ccc([N+](=O)[O-])s1)NCc1ccccc1 the results were Shiga toxin inh 5.2, LmPK inh 2.0%, RE007 growth inh 6.0%, FBPA Giardia inh -2.3%, Cycloheximide cs 0.0 and TbPYK inhibitor 3.4%.
Screening O=C(OCC(=O)N1CCC(c2ccccc2)=N1)c1ccc([N+](=O)[O-])s1 returned RE007 growth inh 15.8µM* and TbPYK inhibitor 1.7%.
For CCOc1ccccc1NC(=O)c1ccc(NC(=O)c2ccco2)cc1 the results were Shiga toxin inh 50.6, LmPK inh -0.3%, RE007 growth inh -9.5%, FBPA Giardia inh 3.8%, Cycloheximide cs 12.5* and TbPYK inhibitor 7.4%.
O=C(COC(=O)c1cccs1)NC1CCCC1 was read as Shiga toxin inh 67.6, LmPK inh 0.6%, RE007 growth inh 7.9%, FBPA Giardia inh 6.1%, Cycloheximide cs 19.5* and TbPYK inhibitor -4.9%.
For CCOC(=O)C1CCCN(C(=O)c2ccc(-c3ccccc3)cc2)CC1 (configuration not stated) the results were RE007 growth inh -21.5%[18.4 µM] and TbPYK inhibitor -5.5%.
For COc1ccc(-c2cc3ccccc3s2)cc1[C@H]1[C@H]2C=CC[C@@H](C)[C@@H]2C(=O)N1Cc1ccccc1 the results were Shiga toxin inh 44.3, LmPK inh -5.8%, RE007 growth inh -7.2%, FBPA Giardia inh 2.7%, Cycloheximide cs 3.0 and TbPYK inhibitor 0.7%.
Screening O=C(c1cc(COc2c(F)cccc2F)on1)N1CCC(c2ccccc2F)C1 (configuration not stated) returned Shiga toxin inh 90.2*, LmPK inh 5.2%, RE007 growth inh -2.5%, FBPA Giardia inh 0.5%, Cycloheximide cs 36.1* and TbPYK inhibitor -3.0%.
For Cc1cc(C)n2nc(SCC3COc4ccccc4O3)nc2n1 (configuration not stated) the results were Shiga toxin inh 88.7*, LmPK inh -3.1%, RE007 growth inh 18.1%, FBPA Giardia inh -14.8%, Cycloheximide cs 51.3* and TbPYK inhibitor -10.6%.
Screening COc1ccc(/C=C/C(=O)NC(=S)Nc2ccc(Br)cn2)cc1 returned Shiga toxin inh 34.3, LmPK inh 0.6%, RE007 growth inh 9.3%, FBPA Giardia inh 6.7%, Cycloheximide cs 11.0* and TbPYK inhibitor 0.4%.
O=[N+]([O-])C1=CC=C2C(=NC3(CCCCC3)N2O)C1=NCCO was read as Shiga toxin inh -8.3, LmPK inh -28.8%, RE007 growth inh -29.3%, FBPA Giardia inh 7.06µM*, Cycloheximide cs -3.3 and TbPYK inhibitor -19.5%.
`COc1ccc(-c2coc3cc(OC(C)=O)c(OC)cc3c2=O)cc1` gave RE007 growth inh 7.8% and TbPYK inhibitor 2.6%.
Screening Cc1cc(C)c(CSc2nnc(C)n3c2cc2occc23)c(C)c1 returned TbPYK inhibitor -7.1%.
`O=C1C(Cl)=C(N2CCCCCC2)C(=O)N1c1ccccc1` gave Shiga toxin inh 45.6, LmPK inh 0.7%, RE007 growth inh inconclusive, FBPA Giardia inh 4.7%, Cycloheximide cs 25.2* and TbPYK inhibitor 2.5%.

Compound activity deposited in PubChem BioAssay by National Center for Advancing Translational Sciences (NCATS).
